Bioassay records: PubChem, several laboratories
Only some compounds are listed: those with a hit (about 2.7% of all), similar ones and a draw of the others.
TRPM1 prom inh – inhibitors of MITF-dependent TRPM1 promoter reporter, primary screen, cell-based, SK-MEL-5, single point, luciferase. SK-MEL-5 TRPM1 promoter luciferase, 24 h. hit rate 0.83% among 330,000. inhibition, % at 12.5 µM. AID 488899, 2010;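 active = mean inhibition across replicates of 60% or more, whatever share of single replicates reaches that level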
Shn3 3UTR inh – reduction of Shn3 3'UTR firefly luciferase signal, primary screen, Schnurri-3 inhibitor project, cell-based, Clone20 osteoblasts, set 2; Clone20 osteoblast Shn3 3'UTR firefly luciferase, 24 h; inhibition, % at 12.5 µM; hit rate 0.52% among 360,000;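 active = mean inhibition of at least 75% with every replicate also reaching 75%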;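 note: 0% = median of neutral control wells and 100% = pilot-screen positive control compound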
HIF-2a inh – HIF-2a reporter inhibitors, primary screen, luminescence, 786-0 RCC cells; 786-0 RCC cells HIF-2a reporter, luciferase luminescence, overnight; inhibition, % at 18.8 µM; hit rate 0.72% among 360,000;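 active = inhibition of the luminescence signal of 40% or more relative to plate controls, in a single-dose primary screen at 18.75 µM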
Peg3 prom inh – Peg3 promoter-driven luciferase inhibitors, primary screen, cell-based, HeLa, luciferase luminescence; HeLa PEG-Prom luciferase reporter, overnight; inhibition, % at 20 µM; hit rate 1.7% among 360,000;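 active = inhibition of at least 50% at 20 µM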
KKLEB cytotox – cytotoxicity in KKLEB CF airway cells, primary screen, cytotoxicity control for CF NF-kB inhibitor project, cell-based, uHTS, fluorescence assay plates. hit rate 0.36% among 360,000. activity change (cytotoxicity), % at 5 µM. KKLEB CF airway cells viability, ATPlite luminescence, overnight; stronger effect = lower value; cells stimulated with P. aeruginosa culture filtrate. AID 602141, 2011;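 active = corrected activity change at or below -50% at 5 µM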
CF NFkB block – inhibitors of PAF-induced NF-kB signaling, primary screen, cell-based, GFP fluorescence, uHTS | hit rate 0.86% among 360,000 | KKLEB NF-kB-GFP reporter, GFP fluorescence overnight | inhibition, % at 5 µM;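 active = at least 50% inhibition at 5 µM, scaled per plate between neutral and stimulator controls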;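 note: PAF is a Pseudomonas aeruginosa culture filtrate used as stimulus; plate controls were PAF-stimulated DMSO wells for no effect and unstimulated DMSO wells for full effect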
Mdm2 MdmX conf – retested Mdm2-MdmX interaction blockers, confirmation, cell-based, luminescence, single concentration, set 2; shares compounds with HIF-2a inh; SaOS-2 split-luciferase Mdm2/MdmX complementation; inhibition, % at 8 µM; hit rate 99% among 740; AID 504601, 2011;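 active = mean inhibition of the luminescence signal across two replicates at or above 26 percent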
Target sequence (O15151 whole entry, looked up): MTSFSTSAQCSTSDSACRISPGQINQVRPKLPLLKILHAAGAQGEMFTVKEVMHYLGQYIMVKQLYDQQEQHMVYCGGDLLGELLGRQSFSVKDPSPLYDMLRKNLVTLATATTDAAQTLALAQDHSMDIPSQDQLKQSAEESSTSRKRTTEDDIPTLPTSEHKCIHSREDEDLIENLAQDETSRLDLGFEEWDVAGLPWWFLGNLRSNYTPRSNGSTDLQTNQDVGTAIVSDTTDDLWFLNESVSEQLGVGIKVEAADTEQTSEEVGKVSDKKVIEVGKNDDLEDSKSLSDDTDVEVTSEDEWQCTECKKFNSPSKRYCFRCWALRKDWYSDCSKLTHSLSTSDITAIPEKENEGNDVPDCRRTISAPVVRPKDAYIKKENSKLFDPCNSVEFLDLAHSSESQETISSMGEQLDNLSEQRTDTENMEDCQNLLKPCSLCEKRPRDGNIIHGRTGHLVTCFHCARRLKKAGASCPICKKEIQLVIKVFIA
Target sequence (Q00987 whole entry, looked up): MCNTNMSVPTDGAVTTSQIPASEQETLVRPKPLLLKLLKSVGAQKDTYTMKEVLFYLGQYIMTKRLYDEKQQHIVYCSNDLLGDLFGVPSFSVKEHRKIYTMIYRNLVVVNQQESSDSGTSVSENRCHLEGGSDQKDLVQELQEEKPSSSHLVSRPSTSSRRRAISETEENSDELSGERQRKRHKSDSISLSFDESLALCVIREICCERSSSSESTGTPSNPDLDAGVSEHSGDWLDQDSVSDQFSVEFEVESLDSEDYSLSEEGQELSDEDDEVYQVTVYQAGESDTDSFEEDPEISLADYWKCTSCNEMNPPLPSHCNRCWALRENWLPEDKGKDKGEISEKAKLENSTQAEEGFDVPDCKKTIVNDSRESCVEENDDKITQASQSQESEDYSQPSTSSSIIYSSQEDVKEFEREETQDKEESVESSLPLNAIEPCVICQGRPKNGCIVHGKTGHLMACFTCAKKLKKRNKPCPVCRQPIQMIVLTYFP
HIF-2a inh conf – HIF-2a reporter inhibitor retest, confirmation, luminescence, 786-0 RCC cells | shares compounds with HIF-2a inh | HIF-2a luciferase reporter luminescence, overnight | inhibition, % at 18.8 µM | hit rate 56% among 1,800;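 active = mean inhibition across four replicates of at least 40 percent at the single tested concentration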
HIF-1a counter – HIF-1a luciferase reporter signal reduction – MiaPaCa-2 cells, single concentration, counter-screen for HIF-2a inhibitor project, confirmation | shares compounds with HIF-2a inh | MiaPaCa-2 HIF-1a luciferase reporter, desferoxamine, overnight | inhibition, % at 18.8 µM | AID 651589, 2012 | hit rate 72% among 1,800;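 active = mean inhibition of the reporter signal across four replicates at the single tested dose of 50% or more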
* marks the source's active call; other numbers are inactive results; ? = inconclusive; . = no result shown.

SMILES	TRPM1 prom inh	Shn3 3UTR inh	HIF-2a inh	Peg3 prom inh	KKLEB cytotox	CF NFkB block	HIF-2a inh conf	HIF-1a counter	others
O=c1cccc2c1c1cc[nH]c3ccc(=O)n2c31	29.1	-27.1	36.4	28.3	-3.8	47.1	.	.	Mdm2 MdmX conf=92.7*
COc1ccc(C(=O)c2no[n+]([O-])c2C(=O)c2ccc(OC)cc2)cc1	54.1	55.6	65.0*	65.8*	-79.6*	90.2*	15.6	32.6
CCCCCCCCCCCCCCCCn1cc[n+](CC(C)=O)c1	38.8	83.9	56.2*	96.1*	-67.4*	66.6*	64.0*	105.8*
CN(C)CCCNc1c2ccccc2nc2ccccc12	?	94.3*	32.9	102.0*	-6.1	-25.1	.	.	Mdm2 MdmX conf=102.0*
c1ccc(-c2nnnc3ccccc23)cc1	2.7	9.9	14.3	-4.3	-9.1	9.2	.	.
COCCn1c(C)cc(C2=NNC(=Nc3ccc(Cl)cc3Cl)SC2)c1C	13.2	4.9	6.6	-2.6	0.8	3.3	.	.
O=C(Nc1ccccc1)c1cc(C2CCCCN2S(=O)(=O)c2ccc(F)cc2F)on1 (centres undefined)	.	-10.4	-89.1	-18.6	-3.6	1.8	.	.
O=C1NC(=S)NC1=Cc1ccc(Cl)cc1Cl	6.1	-14.1	-12.5	-11.2	-3.6	6.9	.	.
COc1ccc(CS(=O)(=O)/C(Cl)=C(/Cl)C(=O)Nc2ccc(OC)nc2)cc1	94.0*	97.7*	93.4*	103.6*	-85.5*	88.5*	.	.	Mdm2 MdmX conf=103.5*
CCCC1O[C@@H]2CC3C4CCC5=CC(=O)C=C[C@]5(C)C4C(OC(C)=O)C[C@]3(C)[C@]2(C(=O)COC(C)=O)O1 (some centres undefined)	3.5	17.7	18.0	24.6	12.4	24.2	.	.
Cc1ccc2c(c1)=N/C(=N\c1[nH]c(O)c3ccccc13)N=2	.	-19.6	75.7*	89.8*	0.2	37.0	-87.7	94.6*
Oc1ccc(C[C@H]2CN([C@@H](Cc3ccccc3)CN3CCCC3CN3C(=S)NC[C@@H]3Cc3ccccc3)C(=S)N2CC2CCCCC2)cc1 (some centres undefined)	.	.	7.5	.	.	.	.	.
O=C(/C=C\Nc1ccccn1)c1ccc(Cl)cc1	-14.6	43.4	46.4*	-3.4	-17.1	-27.0	31.7	44.1
COc1ccc(C(=O)Nn2c(SCC(=O)N3CCC(C)CC3)nc3ccccc3c2=O)cc1	42.5	30.8	51.2*	68.0*	0.7	-7.7	67.2*	77.6*
CCCCn1c(NC(=S)Nc2ccccc2)nc2ccccc21	5.2	-6.8	42.0*	33.3	4.9	-1.3	-10.1	50.3*
COc1cc(C=CC(=O)c2ccccc2)cc(OC)c1OC	.	-4.1	37.5*	97.5*	-7.4	34.3	33.7	95.1*
COc1ccc(OC)c2sc(N(CCN(C)C)C(=O)/C=C/c3cccs3)nc12	66.6*	?	78.0*	104.4*	-97.7*	68.0*	18.2	71.5*
COCCNC(=O)CCSc1nc(-c2ccc(OC)cc2)cc(C(F)(F)F)n1	-2.6	4.1	8.7	-4.3	-6.4	2.6	.	.
CCCCn1nnnc1C(c1cc2ccccc2o1)N1CCCN(C(=O)OC(C)(C)C)CC1 (centres undefined)	.	.	10.0	.	.	.	.	.
Nc1ccc(-c2nc3ccccc3o2)cc1	0.3	-23.8	-129.5	-305.7	-2.4	-16.2	.	.
CCOCCCN(C(=O)Cn1nnc(-c2ccc(OC)c(OC)c2)n1)C(C(=O)NCC1CCCO1)c1ccc(F)cc1 (centres undefined)	-4.4	12.0	5.0	18.8	-4.3	4.5	.	.
CCC(C)c1ccc(OCc2ccc(C(=O)O)o2)cc1 (centres undefined)	5.2	-22.1	55.0*	41.1	-1.7	-5.6	33.3	-65.9
COc1ccc(SC[C@H](C)CN2CC[C@H](C(C)(C)C)CCC2=O)cc1	2.9	29.3	5.9	16.5	-8.3	18.1	.	.
NC(=S)N/N=C/c1ccccc1	7.9	6.0	12.6	-2.6	-4.7	11.2	.	.
CCCc1nc([N+](=O)[O-])c(S(=O)(=O)c2ccccc2)n1CC(C)C	53.7	90.8*	44.7*	47.8	-16.3	55.0*	26.8	-42.7
SMILES	TRPM1 prom inh	Shn3 3UTR inh	HIF-2a inh	Peg3 prom inh	KKLEB cytotox	CF NFkB block	HIF-2a inh conf	HIF-1a counter	others
CCOC(=O)CNC(=O)CSc1nnc(NC(=O)c2ccc(C)cc2)s1	42.5	33.9	45.2*	36.4	-18.3	7.1	65.2*	-12.2
COC(=O)c1cccc(NC(=O)Nc2ccc(Cl)c(Cl)c2)c1	-3.0	12.6	-375.9	-144.6	-16.6	12.5	.	.
CCc1ccc(S(=O)(=O)Nc2ccc(-c3ccc4nncn4n3)cc2)s1	8.8	-4.9	42.2*	26.8	-4.3	30.1	0.1	-40.4
COc1ccc(-c2cc(N)n(S(=O)(=O)c3c(F)c(F)c(F)c(F)c3F)n2)cc1OC	98.0*	83.0	86.3*	109.7*	-12.9	31.5	99.5*	104.0*
CCN1CCN(C(=O)CN2C(=O)COc3ccc(C)cc32)CC1	-5.4	-7.6	4.5	-11.9	1.4	4.3	.	.
COc1ccc(CCN(C(=O)c2snc(C(N)=O)c2N)C(C)C(=O)NC2CCCCC2)cc1OC (centres undefined)	0.7	10.2	1.6	8.4	4.6	22.1	.	.
CC(C)(C)c1ccc(C(O)CCCN2CCC(C(O)(c3ccccc3)c3ccccc3)CC2)cc1 (centres undefined)	94.1*	97.1*	96.9*	95.5*	-15.0	13.5	-1.0	107.7*
COc1ccc(C(C)=O)cc1COC(=O)c1ccc(S(=O)(=O)N(C)C)cc1	-4.2	-5.5	3.7	7.6	-1.3	3.7	.	.
CC(C)(C)NC(=O)CN1CCCN(C(=O)c2cccc(S(=O)(=O)N3CCc4ccccc43)c2)CC1	5.7	8.7	1.9	2.9	4.8	-13.8	.	.
Cc1noc2ncnc(Sc3c(Cl)cccc3Cl)c12	34.5	1.6	42.6*	96.8*	5.8	16.0	23.1	95.0*
